Assay outcomes (PubChem)
Eya2 inh = blocks the phosphatase activity of human Eya2; 0.006% of 330,000 active; O00167; Potency, µM (series often up to 76.9 µM), usual class: inhibitors; recombinant Eya2, OMFP fluorescence dephosphorylation (OMFP is methylfluorescein phosphate)
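Eya2 protein (added as 0.2 uM solution) was preincubated with compound for 10 min at ambient temperature in 50 mM HEPES pH 7.5, 50 mM NaCl, 5 uM MgCl2, 0.05% BSA, 1 mM DTT. OMFP (added at 50 uM) then reacted 10 min; fluorescence read at 485/525 nm.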
D1 antag = antagonists of human D1 dopamine receptor; P21728; HEK293 TREx D1 cells, calcium flux, dopamine EC80; active compounds read low; activity change, negative = inhibition, % at 10 µM; 3.2% of 360,000 active; AID 504652; in the data active = activity change below about -30%
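Inducible Hek293 Trex D1 cells (tetracycline, overnight, 30 C). Calcium dye 30–90 min RT. Antagonist mode: EC80 dopamine added after 180 s compound read.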
D1 agonist = agonists of human D1 dopamine receptor; AID 504660; 1% of 360,000 active; HEK293 T-REx D1 cells, calcium flux, agonist mode; activation, % at 2 µM; in the data active = activation above about 30%
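Agonism was scored from calcium flux recorded over 180 s (1 read/s) after pintool compound addition, following a 10-cycle baseline. Cells were inducible force-coupled HEK293 TREx D1, plated overnight at 30 C and loaded with no-wash calcium dye.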
USP2a inh = blocks human ubiquitin-specific protease USP2a | USP2 core, Ub-CHOP2 coupled fluorogenic reporter, 485/531 | 0.01% of 330,000 active | O75604 | Potency, µM (highest dose often 38.3 µM), usual class: inhibitors
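Cell-free coupled assay: 10nM USP2 core preincubated 30min RT with compound in Tris-HCl pH 8.0/CaCl2/CHAPS buffer, then 25nM Ub-CHOP2 and 25nM reporter substrate; fluorescence (Ex 485/Em 531) read after 60min RT, normalized to NEM inhibition, concentration-response curves fitted.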
D1 potentiator = human D1 dopamine receptor positive modulation. potentiation, % at 10 µM. HEK293 TREx D1 cells, calcium flux, dopamine EC20 potentiation. AID 504651. 0.036% of 360,000 active. P21728; in the data active = potentiation above about 30%
GALK inhibitor = blocks human galactokinase activity. P51570. Purified GALK, Kinase-Glo residual ATP luminescence. Potency, µM (top dose mostly 57.5 µM), most hits filed as inhibitors. 0.007% of 270,000 active. AID 1868
Target sequence (P51570 whole entry, looked up): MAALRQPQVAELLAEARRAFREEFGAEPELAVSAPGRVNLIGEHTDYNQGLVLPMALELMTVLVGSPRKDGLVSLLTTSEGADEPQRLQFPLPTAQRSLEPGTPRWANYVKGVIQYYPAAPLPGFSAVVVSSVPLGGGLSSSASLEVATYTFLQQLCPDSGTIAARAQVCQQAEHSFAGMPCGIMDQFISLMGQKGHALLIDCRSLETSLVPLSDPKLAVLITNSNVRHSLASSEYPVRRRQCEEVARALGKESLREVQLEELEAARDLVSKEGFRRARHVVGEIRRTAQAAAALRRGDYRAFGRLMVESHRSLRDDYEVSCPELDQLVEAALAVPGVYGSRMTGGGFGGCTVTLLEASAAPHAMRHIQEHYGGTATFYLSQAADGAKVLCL
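ATP-depletion format; final 35 uM ATP, 100 uM D-galactose, 5 nM enzyme; pH 8.0 HEPES/Mg2+ buffer; 60 min RT; luminescence read 10 min after detection reagent.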
Large screens that a line does not name were inactive; ! = a repeat was not active. An excerpt weighted towards active compounds, which were near 3.9% of everything screened. Unless noted, calls follow the shape of the dose curve; as a rule, active = well fitted inhibition curve with a large enough effect; inconclusive = small, poorly fitted or top-dose-only effect, or effect the other way; inactive = flat fitted curve, though single readings scatter.

CC1Cc2ccccc2N1S(=O)(=O)c1nnc(NC(=O)c2ccccc2Br)s1 (configuration not stated)	none (no result: Eya2 inh, USP2a inh, GALK inhibitor)
O=C(Nc1nnc(-c2ccco2)o1)c1ccc(Cl)s1	none
COc1ccc(-c2noc(N3CCC(C(=O)Nc4ccccc4F)CC3)n2)cc1	none (no result: GALK inhibitor)
Cc1cc(C(=O)CSc2nnc(N)s2)c(C)n1Cc1cccs1	D1 antag -39
O=C(c1ccc(CS(=O)(=O)c2ccc(Br)cc2)o1)N1CCCC1	USP2a inh inconclusive (no result: D1 potentiator)
Cc1ccccc1NC(=O)c1c(NC(=O)Cc2ccccc2)sc2c1CCC2	none (no result: Eya2 inh, USP2a inh, GALK inhibitor)
Cc1cccc(Cn2ncc3c4sc(C)cc4n(C)c3c2=O)c1	none (no result: Eya2 inh, USP2a inh, GALK inhibitor)
CCOC(=O)c1sc(N2C(=O)c3oc4ccc(F)cc4c(=O)c3C2c2ccc(O)cc2)nc1C (configuration not stated)	none (no result: Eya2 inh, USP2a inh, GALK inhibitor)
COc1ccccc1CCN1CCCC(CN(C)C(=O)c2ccco2)C1 (configuration not stated)	D1 antag -50
COCCN(CC(=O)NCC1CCCO1)C(=O)CCC(=O)Nc1cc(C)ccn1 (configuration not stated)	D1 antag -37.1
Cc1ccccc1NC(=O)c1c(C)oc2ccc(O)c(CN3CCCCCC3)c12	none (no result: Eya2 inh, USP2a inh, GALK inhibitor)
O=C(CS(=O)c1cccc(C(F)(F)F)c1)Nc1ccccc1Cl (configuration not stated)	D1 antag -47.2
Cc1ccc(NC(=O)NC2CCCCCCC2)cc1	D1 antag -32
O=C(NCCCc1ccccc1)c1ccccc1	D1 antag -41
COc1ccc(CN2CCC(CNS(=O)(=O)c3cccc(C(F)(F)F)c3)CC2)cc1	D1 agonist 35.3
Cc1cccc(-c2nc(SCC(=O)Nc3ccc4c(c3)OCO4)c(-c3ccccc3)[nH]2)c1	none (no result: Eya2 inh, USP2a inh, GALK inhibitor)
COCc1cc(=O)[nH]c(/N=C(\N)Nc2ccccc2C)n1	none
COc1ccc(NC(=O)C2C(=O)N(CCO)C3(C)CC2c2ccccc2O3)cc1 (configuration not stated)	none
CC1(c2cccc(Br)c2)NC(=O)N(CC(=O)NC2CCCCC2)C1=O (configuration not stated)	D1 antag -34 (no result: GALK inhibitor)
CCc1ccccc1NC(=O)CSc1ncc2c(n1)-c1cc(Cl)ccc1N(Cc1ccccc1)S2(=O)=O	D1 antag -50 (no result: Eya2 inh, USP2a inh, GALK inhibitor)
COc1ccc(NS(=O)(=O)c2ccc3c(c2)OCCO3)cc1OC	none
COc1ccc(OC)c(-c2cc(C(=O)Nc3c(C)nn(Cc4ccccc4)c3C)no2)c1	D1 antag -44
CCOC(=O)c1c(-c2ccccc2)csc1NC(=O)/C(C#N)=C/c1ccc(OC)c(OC)c1	none
Cc1ccc(NC(=O)NC2CCN(S(=O)(=O)c3ccc(F)cc3)CC2)cc1	D1 antag -53
CCCCNC(=O)CSc1nc2cc3c(cc2c(=O)n1CCCC(=O)NCc1ccc(OC)cc1)OCO3	none (no result: Eya2 inh, USP2a inh, GALK inhibitor)
COCCn1nnnc1C(c1cccc(C(F)(F)F)c1)N1CCOCC1 (configuration not stated)	D1 antag -42
Cc1ccc(NC(=O)CCNS(=O)(=O)c2cccc3nonc23)cc1Cl	D1 antag -32!
COc1ccc(S(=O)(=O)Nc2ccc3c(c2)OCCO3)cc1Cl	D1 antag -32
COc1cccc(C(c2ccccc2)N2C3CCC2CN(S(=O)(=O)c2ccc(F)cc2)CC3)c1 (configuration not stated)	D1 agonist 62 (no result: GALK inhibitor)
COc1ccc2c(/C=C/c3cc[n+](C)cc3)c[nH]c2c1	none (no result: GALK inhibitor)
O=C(O)CSc1nnc(-c2cccc(S(=O)(=O)N3CCOCC3)c2)n1-c1cccc(Cl)c1	D1 antag -31
CC1CCN(CC(=O)Nc2ccc(S(=O)(=O)N3CCCC(C)C3)cc2)CC1 (configuration not stated)	D1 antag -32
COC(=O)c1cc(S(=O)(=O)NCC2CCN(Cc3ccc(F)cc3)CC2)c[nH]1	none
COc1cc(NS(=O)(=O)c2ccc(C(=O)O)cc2)c2nc(C)ccc2c1	none (no result: Eya2 inh, USP2a inh, GALK inhibitor)
Cc1ccc2[nH]cc(/C=C/c3cc[n+](C)cc3)c2c1	D1 agonist 30, USP2a inh inconclusive
COc1ccc(S(=O)(=O)c2c(Nc3ccc(F)cc3)sc(C(=O)c3ccc4c(c3)OCO4)c2N)cc1	D1 agonist 43 (no result: Eya2 inh, USP2a inh, GALK inhibitor)
COc1ccc(N2CCN(c3csc4ccc(Cl)cc4c3=O)CC2)cc1	D1 agonist 43.3 (no result: Eya2 inh, USP2a inh, GALK inhibitor)
CCCCCCc1cc2cc(-c3nnc(-c4ccccc4O)o3)c(=O)oc2cc1O	D1 agonist 356
COc1ccc(N(CC(=O)Nc2ccc(C)c(F)c2)S(=O)(=O)c2c(C)noc2C)cc1	none
CCCCCCOc1ccc(N2C(=O)CC(N3CCN(C(=O)c4ccco4)CC3)C2=O)cc1 (configuration not stated)	D1 antag -41
O=C(Nc1cc(S(=O)(=O)N2CCOCC2)ccc1Cl)c1cc2ccccc2o1	D1 antag -48 (no result: GALK inhibitor)
CCn1cc(C(=O)NCc2ccccc2Cl)c(=O)c2cc(S(=O)(=O)N3CCCCCC3)ccc21	D1 antag -62 (no result: Eya2 inh, USP2a inh, GALK inhibitor)
O=c1c2ccccc2sn1-c1ccccc1	none
Cc1ccc(OCC(=O)Nc2ccc3nc(SCC(=O)N4CCc5ccccc54)sc3c2)cc1	D1 antag -34.5 (no result: Eya2 inh, USP2a inh, GALK inhibitor)
COc1ccccc1CCN1CCCC(CN(C)C(=O)c2ccoc2)C1 (configuration not stated)	none
CCOC(=O)CCCN1C(=O)CCn2nc(-c3cn(C)c4ccccc34)cc21	D1 antag -40 (no result: Eya2 inh, USP2a inh, GALK inhibitor)
CC(C)c1ccc(NC(c2nnc(-c3ccccc3)o2)c2ccc(F)cc2Cl)cc1 (configuration not stated)	none (no result: Eya2 inh, USP2a inh, GALK inhibitor)
Cc1ccc(-c2cn(CCN)c(-c3ccc(Cl)nc3)n2)cc1	none (no result: GALK inhibitor)
C/C(=N\Nc1cccc(C(=O)O)c1)c1ccc(Cl)s1	D1 antag -59.1
CCOC(=O)C(CC)Sc1nnc2[nH]c(=O)cc(C)n12 (configuration not stated)	none (no result: Eya2 inh, D1 antag, USP2a inh, GALK inhibitor)
COc1ccc(-c2cc(-c3cccs3)c(C#N)c(SCC(=O)NCc3ccccc3OC)n2)cc1	D1 antag -36
COc1cccc(-n2c(SCC(=O)N3CCCc4ccccc43)nc3c([nH]c4ccccc43)c2=O)c1	D1 antag -35 (no result: Eya2 inh, USP2a inh, GALK inhibitor)
CN1CC(=O)Nc2cc(C(=O)O)ccc21	D1 antag -31 (no result: Eya2 inh, USP2a inh, GALK inhibitor)
CC(C)(C)c1cc(/C=C(\C#N)C(N)=S)cc(C(C)(C)C)c1O	none (no result: D1 antag, D1 agonist, USP2a inh, D1 potentiator, GALK inhibitor)
Cc1cc2c(s1)c1c(C)nn(Cc3ccccc3F)c(=O)c1n2C	none (no result: GALK inhibitor)
O=C(Cc1cccs1)N1CCN(S(=O)(=O)c2ccccc2)CC1	none
CCS(=O)(=O)c1c(Nc2cc(C)ccc2C)sc(C(=O)c2ccccc2)c1N	D1 agonist 41 (no result: Eya2 inh, USP2a inh, GALK inhibitor)
COc1ccc(-n2c(SCC(=O)NCC3CCCO3)nc3c([nH]c4ccccc43)c2=O)cc1 (configuration not stated)	D1 antag -31
CN1CCN(S(=O)(=O)c2ccc(NC(=O)c3cccs3)cc2)CC1	none (no result: Eya2 inh, USP2a inh)
